HCMV antiviral – qHTS Assay for inhibitors of the human cytomegalovirus (HCMV). HFF cells, HCMV-luciferase reporter, 72 h; hits give low values. actives 4.5% (n = 410,000). activity change, negative = inhibition, % at 57.5 µM. AID 1259415, 2018; in the data active = activity change below about -60%; inconclusive = no clear call, values can overlap the other calls; inactive = above about -39%
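Cell-based, HFFs, 1000 cells/well, 16 h 37C; cpds in DMSO + HCMV-luc, MOI 1 PFU/cell; 72 h 37C; OneGlo luminescence after 5 min RT; norm. to buffer vs Salinomycin 10uM.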
LASV entry inh – qHTS for Inhibitors of binding or entry into cells for Lassa Virus; AID 540256, 2011; Lassa virus pseudotype entry inhibition, cell reporter; Potency, µM (titrated, usually from 37.9 µM), usual class: inhibitors; actives 1.2% (n = 300,000); calls by dose curve; tested in HEK293 cells; also: nearly all actives have a fitted effect of over 50% in size
FMDV antiviral – High Throughput Screening for Foot and Mouth Disease Virus Antivirals | Potency, µM (top dose mostly 57.9 µM), hits mostly inhibitors | actives 1.2% (n = 410,000) | FMDV antiviral cell-based qHTS | AID 1159524, 2015; calls by dose curve; tested in HEK293T cells; also: read-out not given here; nearly all actives have a fitted effect of over 45% in size
Marburg entry inh – qHTS for inhibitors of binding or entry into cells for Marburg Virus | Marburg virus pseudotyped entry inhibition, cell reporter | Potency, µM (titrated, usually from 37.8 µM), hits mostly inhibitors | actives 1.8% (n = 300,000) | AID 540276, 2011; calls by dose curve; tested in HEK293 cells
SARS PLpro yeast – qHTS of Yeast-based Assay for SARS-CoV PLP. S. cerevisiae expressing SARS-CoV PLpro, growth rescue. Potency, µM (series often up to 32.9 µM), hits mostly activators. actives 0.19% (n = 330,000); calls by dose curve; also: nearly all actives have a fitted effect of over 55% in size
HCV inhibitor – qHTS Assay for Inhibitors of Hepatitis C Virus (HCV); Huh7.5.1 HCVcc-Cre infection, luciferase reporter, 44 h; Potency, µM (doses to about 41.8 µM), actives largely listed as inhibitors; actives 3.4% (n = 340,000); AID 651820, 2012; active = well fitted inhibition curve with a large enough effect; inconclusive = small, poorly fitted or top-dose-only effect, or another doubt; inactive = no such curve, though single readings can be large or run the other way
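Whole-lifecycle infectious HCVcc-Cre system; cells 1,000/well, compound then virus (~0.5 moi) added 4 h after plating, 44 h culture. Luciferase read 15 sec following 15 min substrate incubation, room temp.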
Numbers stand for hits; i = inactive; ? = inconclusive; nt = no result shown. Hits are enriched below; roughly 8% of the tested compounds scored in any of these assays.

SMILES | HCMV antiviral | LASV entry inh | FMDV antiviral | Marburg entry inh | SARS PLpro yeast | HCV inhibitor
O=C1CC(/C=C/c2ccccc2)=Nc2ccccc2N1 | i | nt | i | nt | i | i
Cc1cc(C)c(NC(=O)COC(=O)c2nc3nccc(C)n3n2)c(Cl)c1 | i | nt | i | nt | i | i
O=C(O)c1ccccc1C(=O)NCCc1ccc(Cl)cc1 | i | i | i | i | i | i
CCCC/C(O)=C1\C(=O)CCCC1=NCCc1c(C)[nH]c2ccc(OC)cc12 | i | ? | i | 8.91µM | i | i
O=C(O)c1ccc(NS(=O)(=O)Cc2ccc(Cl)c(Cl)c2)cc1 | i | ? | i | i | nt | i
CCOC(=O)CSc1nc2ccc(N3CCOCC3)cc2c(=O)n1Cc1ccccc1 | i | ? | i | i | i | 2.8µM
CC(C)(C)C(=O)CN1C(=O)NC(c2ccccc2)(c2ccccc2)C1=O | i | i | i | i | i | i
NS(=O)(=O)c1ccc(CCNCC(=O)NC2CC2)cc1 | i | i | i | i | i | i
CCOC(=O)c1oc2ccc(S(=O)(=O)n3nc(-c4ccc(OC)cc4)cc3N)cc2c1C | -67 | i | ? | i | i | i
COc1ccc(N(C)S(=O)(=O)c2ccc(C)cc2)c([N+](=O)[O-])c1 | ? | 13µM | i | i | i | i
CN1CCN(Cc2ccc(Sc3ccc(Cl)cc3)c([N+](=O)[O-])c2)CC1 | -71.2 | i | i | ? | i | ?
CCOc1ccc(NC(=O)c2cc3cc4ccc(C)cc4nc3o2)cc1 | i | i | i | i | i | nt
Cc1nc(Nc2ccccc2)sc1C(=O)Nc1ccccc1 | i | ? | i | ? | i | ?
Nc1nc2ncc(CNc3ccc(C(=O)N[C@@H](CCC(=O)O)C(=O)O)cc3)nc2c(=O)[nH]1 | nt | nt | i | nt | i | i
Fc1ccc(Nc2c(-c3c[nH]c4ccccc34)nc3ccccn23)cc1 | i | i | i | ? | nt | nt
C=CCn1c(C)cc(C(=O)COC(=O)/C=C/c2cccc(OC)c2)c1C | ? | nt | i | nt | i | 12.6µM
O=C(c1ccc(F)cc1F)C1CCN(c2ccc([N+](=O)[O-])cn2)CC1 | -77 | i | ? | ? | i | 4.5µM
COc1ccc(OC)c(NC(=O)c2ccc(Cl)cc2)c1 | i | i | i | i | i | i
C=CCOn1c(C)c(C(C)=O)c2c3no[n+]([O-])c3ccc21 | ? | i | i | i | i | ?
O=C1c2cccc3c([N+](=O)[O-])ccc(c23)C(=O)N1Cc1cccnc1 | -73.4 | ? | i | ? | i | ?
Cc1ccc(NC(=O)Nc2ccccc2)cc1[N+](=O)[O-] | i | i | i | i | i | ?
Cc1ccc(-n2nc3c(=O)n(CC(=O)c4ccc(F)cc4)nc(C)c3c2C)cc1 | i | i | 25µM | i | ? | ?
CCC(=Nc1ccc2c(c1)CCC2)c1c(O)n(C2CCCCC2)c(=O)[nH]c1=O | -85.1 | ? | i | i | i | i
COc1ccc(NC(=O)CSc2nccn2C)c([N+](=O)[O-])c1 | i | i | i | i | i | i
C=Cn1cc[n+](CC(=O)c2ccc(C)cc2)c1 | -68.4 | i | i | ? | i | i
SMILES | HCMV antiviral | LASV entry inh | FMDV antiviral | Marburg entry inh | SARS PLpro yeast | HCV inhibitor
COc1cc(NC(=O)c2cc3cc4ccc(C)cc4nc3o2)cc(OC)c1OC | i | ? | 3.2µM | ? | nt | nt
CC1CCCc2sc3ncn(N)c(=N)c3c21 (stereo unspecified) | -63.2 | i | i | i | i | ?
Cc1ccccc1NC(=O)N[C@H]1CC[C@@]23CCCN2C(=O)CCC[C@H]3C1Cc1ccccc1 (stereo partly specified) | i | nt | nt | nt | nt | nt
O=C(NC(=S)Nc1ccccc1N1CCCC1)c1ccc([N+](=O)[O-])cc1 | ? | i | i | i | ? | ?
CN(C)S(=O)(=O)c1ccc(NC(=O)c2ccc(Br)o2)cc1 | nt | ? | i | i | i | i
Cc1cc(OC(C)C(=O)Nc2ccncc2)ccc1Cl (stereo unspecified) | i | nt | ? | nt | i | ?
CN(C)C=Nc1ncc2c3ccccc3n(CCN(C)C)c2c1C#N | -98 | i | i | 11µM | i | i
O=S(=O)(CC(CN1CCCCC1)N1CCCCC1)c1ccc2ccccc2c1 (stereo unspecified) | -73.1 | ? | ? | 3.55µM | i | i
Clc1ccc2c(SCC3CO3)c3ccccc3nc2c1 (stereo unspecified) | i | 20µM | ? | ? | nt | ?
O=C(Cc1cccc2ccccc12)NCCOc1ccccc1F | -62.6 | i | i | i | i | i
C/C=C(/C)C(=O)O[C@H]1C(C)=C2C([C@@H]1OC(=O)CCCCCCC)[C@@](C)(OC(C)=O)C[C@@H](OC(=O)CCC)[C@@]1(O)[C@H]2OC(=O)[C@@]1(C)O (stereo partly specified) | nt | nt | nt | 0.708µM | nt | nt
CCN(C(=O)c1ccc(C(=O)N(CC)c2ccccc2C)cc1)c1ccccc1C | i | i | i | nt | nt | nt
CCC(C)NC(=O)C1CCN(C(=O)c2cc3sccc3n2Cc2ccc(Cl)cc2)CC1 (stereo unspecified) | nt | nt | 14.1µM | ? | nt | nt
COc1cc2cnncc2cc1OC | i | i | i | i | i | i
O=C(Nc1ccc(N2CCN(Cc3ccccc3)CC2)cc1)c1cccnc1 | -61 | i | i | i | i | i
C/C(=N/NC(=O)c1cc(-c2ccccc2)nc2c(Cl)cccc12)c1cccnc1 | ? | i | i | i | i | ?
COc1cccc(N/N=C/c2cccc(Br)c2O)c1 | i | i | i | 11.2µM | i | ?
Cc1ccc(CCNC(=O)C(C)n2nc(C)c3c(C)n(-c4ccc(C)cc4)nc3c2=O)cc1 (stereo unspecified) | -62 | ? | 11µM | nt | nt | nt
Cc1c(NC(=O)C(C)Sc2ccccc2)c(=O)n(-c2ccccc2)n1C (stereo unspecified) | ? | i | i | i | i | i
O=S(=O)(CC(CN1CCOCC1)N1CCOCC1)c1ccccc1 (stereo unspecified) | i | nt | i | nt | i | i
CN(C)C(=O)c1cc2c(c(-c3cccc(-c4ccccc4F)c3)n1)[C@@H](CCO)N(S(C)(=O)=O)C2 | i | nt | i | nt | nt | nt
CS(=O)(=O)N1CCc2cc(S(=O)(=O)NCCNS(=O)(=O)c3ccc4c(c3)CCN4S(C)(=O)=O)ccc21 | i | i | i | i | i | i
Nc1nc(SCc2ccc(Br)cc2)c2ncn(C3OC(CO)C(O)C3O)c2n1 (stereo unspecified) | -61.1 | i | i | i | nt | i
CCOc1ccccc1NC(=O)c1cccc(NC(=O)c2ccco2)c1 | ? | ? | ? | ? | i | 3.2µM
Cc1ccc2cc3cc(C(=O)NCCCN4CCCC4)oc3nc2c1 | ? | nt | i | nt | i | 14µM
C=CCCC/C=C(/C)C(OCc1ccc(OC)cc1)C(CC/C=C(\C)C(N)=O)OC (stereo unspecified) | nt | nt | nt | i | nt | nt
O=[N+]([O-])c1ccc(Sc2ccncn2)c([N+](=O)[O-])c1 | -86 | nt | 28µM | nt | nt | nt

Compound activity from PubChem.
